In all, about 110,000 compounds were measured (“z-score”: median about -0.1, highest 2% from about 2 on). The full list was thinned out, with the highest values kept by preference. Calls of active or inactive are those of the source.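 The calls were made as follows: active = z-score in the third read window above 3 or below -3; inactive = the rest.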

The target of this assay is Metabotropic glutamate receptor 8 (Rattus norvegicus) (UniProt P70579). Briefly: rat mGluR8 modulators via GIRK flux, primary screen, cell-based, thallium flux, HTS (AID 488969). Particulars: HEK293 rat mGluR8, GIRK (G protein-gated inwardly rectifying potassium channel) thallium flux, FluoZin2; at 10 µM; stronger effect = higher value; submaximal glutamate (EC20) added with thallium.
Metabotropic glutamate receptor 8 (Rattus norvegicus), sequence (P70579 whole entry, looked up): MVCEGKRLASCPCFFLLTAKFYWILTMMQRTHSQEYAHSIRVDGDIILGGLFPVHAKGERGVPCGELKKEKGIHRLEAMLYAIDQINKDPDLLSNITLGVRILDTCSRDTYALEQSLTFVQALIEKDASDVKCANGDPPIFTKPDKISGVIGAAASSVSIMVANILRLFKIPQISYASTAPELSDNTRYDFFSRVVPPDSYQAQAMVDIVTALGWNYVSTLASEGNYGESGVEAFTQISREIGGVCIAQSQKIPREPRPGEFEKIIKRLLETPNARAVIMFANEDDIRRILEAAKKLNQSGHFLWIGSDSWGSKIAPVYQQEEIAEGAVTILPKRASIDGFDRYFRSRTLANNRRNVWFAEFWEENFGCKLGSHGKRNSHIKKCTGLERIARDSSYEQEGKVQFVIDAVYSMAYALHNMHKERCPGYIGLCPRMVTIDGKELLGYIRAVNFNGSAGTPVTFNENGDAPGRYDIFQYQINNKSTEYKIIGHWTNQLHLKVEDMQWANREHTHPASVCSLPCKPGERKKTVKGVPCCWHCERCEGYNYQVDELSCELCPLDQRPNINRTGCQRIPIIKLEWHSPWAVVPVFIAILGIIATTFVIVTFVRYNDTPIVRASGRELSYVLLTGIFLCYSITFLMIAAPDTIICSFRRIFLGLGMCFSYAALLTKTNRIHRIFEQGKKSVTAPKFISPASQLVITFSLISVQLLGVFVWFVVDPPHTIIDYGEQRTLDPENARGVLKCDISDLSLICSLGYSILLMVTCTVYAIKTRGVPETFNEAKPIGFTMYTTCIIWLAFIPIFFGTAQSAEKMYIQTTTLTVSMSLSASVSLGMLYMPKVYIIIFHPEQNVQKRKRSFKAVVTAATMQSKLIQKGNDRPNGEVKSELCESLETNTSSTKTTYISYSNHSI
Consider `O=C(Nc1cc(Cl)ccc1Oc1ccccc1)c1ccc(F)cc1`, for which the z-score is -0.256.

Compound `CCCCSc1nnc(-c2cc3c(C(F)(F)F)nn(C)c3s2)n1C` returned a z-score of -0.355. With `Cc1cc(C(=O)CSc2nc3ccccc3o2)c(C)n1CC1CCCO1` (centres undefined), the z-score stood at -0.415. On to `COc1cccc(C2CC(c3ccc(F)cc3)Nc3nc(N)nn32)c1` (centres undefined), for which the z-score was 0.0383.

`Cc1ccc(-c2noc(CCC(=O)NC3CCN(Cc4ccccc4)CC3)n2)cc1` returned a z-score of 2.02.

With `COc1ccc(S(=O)(=O)N2CCC(C(=O)N3CCN(c4ccccc4OC)CC3)CC2)cc1`, the z-score was -0.274. The result for `COc1cc2[nH]c(=S)nc(NCC3CCCO3)c2cc1OC` (centres undefined) reads 0.919.

In turn, `COc1ccc(Cl)cc1N(CC(=O)Nc1ccccc1SC)S(C)(=O)=O` came in with a z-score of 0.203. Under `Cc1cc(C(=O)COc2ncnc3sccc23)c(C)n1C` stands 2.04. Under `CC(C)NC(=O)/C(=C/c1ccco1)c1ccccc1` stands 2.43; under `CCOC(=O)c1ccc2nc(NC(=O)c3ccco3)sc2c1`, -0.0743. `COc1ccc(OCC(=O)NNC(=O)C(=O)Nc2ccc(C)cc2)cc1` had a z-score of 2.73.

In turn, `Nc1ccc(C(=O)OCC(=O)NC2CCCc3ccccc32)cc1[N+](=O)[O-]` (centres undefined) registered a z-score of -0.347. Under `Cn1ncc(Br)c1C(=O)N/N=C/c1cccc(OC2CSC2)c1` stands -0.309; under `CCOc1nc(-c2ccc(C)cc2)ccc1-c1noc(COC)n1`, -0.156. As for `CNCCCC1Sc2ccccc2Oc2ccccc21` (centres undefined), the z-score came out at 2.85. For the compound `Brc1ccc(-c2nc(-c3cccnc3)no2)o1`, the z-score is -0.481. Under `CCOc1ccc(NC(=O)NCCCSC2CCCCC2)cc1` stands 0.197. Under `CCn1c(SCc2ccc(Cl)cc2)nc2nc3c(cc2c1=O)CCCC3` stands 0.193. The result for `CCOc1cc2[nH]c(=S)n(CCN3CCCCC3C)c(=O)c2cc1OCC` (centres undefined) reads 0.258; that for `O=C(NCCc1ccncc1)C12CC3CC(CC(C3)C1)C2`, 0.467; that for `CCOC(=O)CN(C(=O)CSc1nnc(CNc2ccc(F)cc2)n1CC)c1ccc(F)cc1`, -0.599.

For `C=CCNC(=S)Nc1sc2c(c1C(=O)OCC)CC(C(C)C)OC2` (centres undefined), the z-score is 8.63 (active). As to `COc1cc2cnc(Cl)nc2cc1OC`, the z-score was -0.182.

On to `Nc1nonc1C(=O)NCCNCc1cc(Br)ccc1OCc1ccccc1F`, for which the z-score is 4.61 (active).

Consider `C=CCN(CC=C)C(=S)Nc1ccccc1`, for which the z-score amounted to -0.0866.

For `COc1cccc(N(CC(=O)N/N=C(\C)c2cccs2)S(C)(=O)=O)c1`, the z-score amounted to -0.154. The result for `O=C(CCNC(=O)c1ccccc1Cl)NCC12CC3CC(CC(C3)C1)C2` reads -0.16; that for `CCN(CC(=O)Nc1cccc(OC)c1)c1ncnc2sc(C)c(C)c12`, -0.125; that for `CN(C)c1ccc(P(=O)(Nc2ccc([N+](=O)[O-])cc2)N2CCOCC2)c(NC(=O)c2cccs2)c1` (centres undefined), -0.185. The result for `Cc1cc(C(=O)CSc2nnc(-c3cccnc3)n2-c2ccccc2)c(C)n1CC1CCCO1` (centres undefined) reads -0.185; that for `COC(=O)C(CC(C)C)NC(=O)c1ccc([N+](=O)[O-])cc1` (centres undefined), 2.03.

For `CCn1c(NC(C)=O)nc2ccccc21`, the z-score is -0.0713. Under `O=C(c1scc2c1CCCC2)N1CCCCC1` stands -0.475. Under `COC(=O)c1ccccc1NC(=S)NC(=O)COc1ccccc1` stands 7.01 (active). The result for `O=C1CCCc2c1[nH]c1ccc(CN3CCCCC3)cc21` reads 0.129; that for `O=C(COC(=O)C1CC2C=CC1C2)Nc1ccc2c(c1)OC(F)(F)O2` (centres undefined), 4.04 (active); that for `O=C(CCCn1c(SCC(=O)NC2CCCCC2)nc2ccccc2c1=O)NCC1CCCO1` (centres undefined), -0.0674.

`O=C(Nc1ccc2c(c1)OCCO2)C1CCC1` registered a z-score of 0.045. As to `Cc1ccc(NC(=S)Nc2ccc(Cl)c(Cl)c2)c(OC(F)F)c1`, the z-score was 5.16 (active). Under `CC(/C=N/n1c(-c2ccco2)n[nH]c1=S)=C\c1ccccc1` stands 5.91 (active). Under `CCCCn1c(SCC(=O)NC(C)CC)nc2ccc(N3CCOCC3)cc2c1=O` (centres undefined) stands 0.126; under `Cc1cc(C(F)F)n2ncc(C(=O)NCCc3ccc(Cl)cc3)c2n1`, -0.612; under `N=c1n(CCN2CCCCC2)c2ccccc2n1CC(O)COc1ccccc1` (centres undefined), 1.11.

The compound `Cc1[nH]n2c(=O)cc(C(C)C)nc2c1-c1ccccc1` yielded a z-score of -0.963. Under `Cc1cc(C(=O)OCC(=O)Nc2ccc(F)c(F)c2)c(C)o1` stands 0.0113. Under `CCOc1ccc(C2/C(=C(/O)c3ccccc3)C(=O)C(=O)N2CCCN(C)C)cc1OC` (centres undefined) stands 0.188. The result for `COCCNC(=O)C(=O)N/N=C/c1ccccc1C(F)(F)F` reads -0.508; that for `CCCCNS(=O)(=O)c1ccc2c(c1)oc(=O)n2CC(=O)OCC`, 0.0209; that for `Cc1cccc(N2C(=O)CS/C2=N\NC(=O)c2ccc(Cl)cc2)c1C`, 3.96 (active).

On to `O=C(Cn1cccc1)N1CCN(c2ccc(F)cc2)CC1`, for which the z-score was -0.241.

Compound `Cc1ccc(Cl)c(OCC(=O)Nc2sc(C)c(C)c2C#N)c1` displayed a z-score of 0.877. The result for `CCOC(=O)c1c(NC(=O)C2CCCO2)sc(C(N)=O)c1C` (centres undefined) reads -0.0328. The compound `COc1cccc(N=Cc2c(O)n(-c3cccc(C)n3)c(=O)c3ccccc23)c1` came in with a z-score of -0.226. The result for `Cc1occc1C(=O)OCC(=O)Nc1ccc(F)cc1` reads 0.794; that for `Cc1ccccc1Nc1nc2nonc2nc1N1CCOCC1`, 6.03 (active); that for `CCOC(=O)c1ccc(NC(=S)Nc2ccccc2)cc1`, 1.7. The result for `Cc1ccc(/C=C2/NC(=O)N(c3ccccc3)C2=O)o1` reads 0.187. The result for `Cn1c(=O)[nH]c(=O)c2c1nc(NCCCO)n2CCCc1ccccc1` reads 0.0396. On to `CCC(=O)N1CCN(c2ccccc2NC(=O)COc2cc(C)ccc2C(C)C)CC1`, for which the z-score is 0.696. Under `Cc1cccc(-n2ncc3c(NCc4cccs4)ncnc32)c1` stands -0.705; under `COc1ccccc1-n1c(=O)[nH]c2c(C(N)=O)nc(C3CCCCC3)nc21`, -0.356. `Cc1cccc(-n2c(-c3ccco3)nc3nc4ccccc4nc32)c1` showed a z-score of -0.0341. Under `Clc1ccc(C(c2ccccc2)N2CCNCC2)cc1` (centres undefined) stands 2.16; under `S=c1[nH]nc(-c2ccccn2)n1/N=C/c1cccs1`, -0.126; under `O=C1CCC([N+](=O)[O-])C(c2ccc(Cl)cc2Cl)N1` (centres undefined), -0.219. Under `Cc1ccsc1/C=N/NC(=O)c1cccs1` stands 0.356. On to `Cc1c(NC(=O)COC(=O)C(c2ccc(Cl)cc2)C(C)C)c(=O)n(-c2ccccc2)n1C` (centres undefined), for which the z-score is -0.457. As for `Cc1c(C(=O)Nc2ccccc2[N+](=O)[O-])csc1-c1ccccc1`, the z-score is -0.152. For the compound `CC(C)(C)NC(=O)CSc1nccn1Cc1ccccc1`, the z-score was 0.488.

Take `O=C(CN1C(=O)/C(=C\c2cccc(F)c2)Oc2ccccc21)N1CCN(c2ccccn2)CC1`: the z-score is 0.117. The result for `CCNC(=S)N/N=C(\C)c1ccc(N2CCOCC2)cc1` reads 0.245; that for `COc1ccc2[nH]c(=O)c(CN(C(=O)c3ccccn3)c3ccccc3)cc2c1`, -0.101. The result for `Cc1cc(C)c2c(c1)/C(=N/NC(=S)Nc1ccc(F)cc1)CCC2` reads 2.6; that for `CC1CC(C)CN(c2ncnc3c2cnn3Cc2ccc(Cl)cc2)C1` (centres undefined), -0.714; that for `COc1ccc(N2CCN(Cc3nc4ccsc4c(=O)[nH]3)CC2)cc1`, -0.255.

`O=C(NC(=S)N(Cc1ccccc1)Cc1ccccc1)c1ccccc1F` yielded a z-score of -1.15. Under `Cc1ccc(C)c(NC(=S)NC(NC(=O)OCc2ccccc2)C(Cl)(Cl)Cl)c1` (centres undefined) stands -0.108; under `CN=c1scc(-c2cccs2)n1/N=C/c1ccc(O)c(O)c1O`, 3.01 (active); under `CC(=O)c1ccc(NC(=O)COC(=O)CCC(=O)c2cccs2)cc1`, 0.114. Under `C/C(=N\NC(=O)Nc1ccccc1)c1ccc2ccccc2c1` stands -0.112; under `O=C1OCCC1Sc1nnc(-c2ccc(Cl)cc2)n1Cc1ccccc1` (centres undefined), -0.478. Turning to `Cc1cc(C)nc(-n2nc(C)cc2Nc2ccccc2)n1`, the z-score amounted to -0.115. In turn, `O=C(CSc1nncs1)NCc1ccc2c(c1)OCO2` displayed a z-score of -0.652.

`O=C(COc1cc(O)c2c(=O)cc(-c3ccccc3)oc2c1)c1ccccc1` displayed a z-score of 0.0143. Under `CC(=O)Nc1ccc(NC(=S)Nc2ccccc2)cc1` stands -0.0688. Consider `CCCCOC(=O)c1ccc(NC(=S)NC(=O)c2c(Cl)cnn2CC)cc1`, for which the z-score was 8.06 (active). The result for `COc1ccc(NC(=O)C(=O)NNC(=O)c2cccs2)cc1` reads 7.11 (active); that for `CN(c1ccc(OCC(=O)OCC(=O)Nc2ccc(F)cc2)cc1)S(=O)(=O)c1ccc(Cl)cc1`, -0.231; that for `CCc1nnc(NC(=O)c2ccc(S(=O)(=O)N3CCc4ccccc4C3)cc2)s1`, -0.158.

In the case of `COCCCN1C(=O)c2ccccc2C1C(=O)NC1CCCCCC1` (centres undefined), the z-score was 0.0327. `S=c1sc2c(N3CCN(Cc4ccccc4)CC3)ncnc2n1-c1ccccc1` gave a z-score of 0.467. Under `Cc1cccc(C)c1NC1=NC(=S)N(c2ccc(N(C)C)cc2)C1(C)C` stands 1.87.

As for `CCC(=O)N1c2ccc(C)cc2C2=NNC(=S)NC21O` (centres undefined), the z-score is 3.09 (active).

`COc1cc(NC(=S)Nc2cccc(Cl)c2Cl)c(OC)cc1Cl` registered a z-score of 0.605.

`Cc1cccc(-c2nnc(SCC(=O)N3c4ccccc4CCc4ccccc43)n2C)c1`: the z-score is -0.366. Compound `CC(C)CCNC(=O)Cn1c(=O)oc2cc(S(=O)(=O)N3CCc4ccccc43)ccc21` came in with a z-score of -0.186. In the case of `Cc1ccc(O)c(C(=O)/C=C/c2ccc3c(c2)OCCCO3)c1`, the z-score is 0.653. Under `Cc1cc(C)nc(SCc2nnc(SCC(=O)NCc3ccco3)n2-c2ccccc2)n1` stands -0.73; under `O=C(Cc1cccs1)NNC(=S)NC(=O)c1ccccc1`, 0.646. Under `Clc1ccc2c(c1)CCc1cccnc1C2=C1CCNCC1` stands 2.74; under `Cc1ccc(C(=O)c2ccccc2C(=O)O)c(O)c1`, 0.0184. Consider `O=C(NN=C1CCCCCCC1)C(=O)NC1CCCCC1`, for which the z-score is 0.327. Under `CCCCCNCc1ccc(Br)cc1` stands -0.224. Under `CCOc1ccc(N2C(=O)CC(SC(=NC)Nc3cccc(F)c3)C2=O)cc1` (centres undefined) stands -0.588; under `CC12CCC(C(=O)N(CSC(=S)N/N=C\c3ccccc3O)C1=O)C2(C)C` (centres undefined), 5.76 (active).

In turn, `CCCn1c(SCC(=O)NC2CCCCC2C)n[nH]c1=O` (centres undefined) had a z-score of 0.79.

The compound `Cc1cc(=O)oc2cc(OCC(=O)Nc3cccc(S(=O)(=O)N(C)C)c3)ccc12` returned a z-score of -0.0464. Under `COc1ccc(CCNC(=O)Cc2cc(OC)c(OC)cc2[N+](=O)[O-])cc1OC` stands -0.376; under `CCN1CCN(CCn2c(=S)[nH]c3ccccc3c2=O)CC1`, 0.66; under `COc1ccc(Cl)c(N2CCN(CCCNC(=O)Nc3ccc(C)cc3)CC2)c1`, 2.3. As to `O=C(NCCCc1ccccc1)Nc1ccccc1`, the z-score amounted to 0.456. In the case of `CCOC(=O)c1cnc(-c2ccccc2)nc1Oc1ccc(Cl)cc1`, the z-score amounted to -0.241. The result for `CSc1nnc(CSCc2ccc(Cl)cc2Cl)n1-c1ccccc1` reads -0.0778. Under `O=C(O)CCCn1nc(C(F)(F)F)c2c1CCCCC2` stands -0.241; under `CSc1nc(Sc2cccc(Cl)c2)c2ccccc2n1`, 0.093; under `CCSc1nnc(-c2cc3c(s2)-c2ccccc2CC3)o1`, 0.000914. Turning to `O=[N+]([O-])c1cnccc1Nc1cccc(F)c1`, the z-score is 0.28.

Compound `CSc1ccc(CCNC(=O)CSc2ccsc2[N+](=O)[O-])cc1` had a z-score of -0.173.

The record behind these values is PubChem BioAssay AID488969 (Vanderbilt High Throughput Screening Facility, 2010).
